Beta cell apopt = inhibitors of cytokine-induced beta cell apoptosis, primary screen, luminescence; 300,000 compounds, 0.8% hits; protection from apoptosis, % (concentration not given with the values); AID 435005, 2010; INS-1E cytokine-induced death, ATP luminescence, 48 h; percent of positive-control rescue, neutral wells zero;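 active means Every replicate reaches about 75%, or at least half do and their mean reaches it too, limit read from the data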;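 further: higher means more ATP so stronger rescue from cytokine killing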
Mdm2 MdmX PPI = inhibitors of human Mdm2-MdmX association, primary screen, cell-based, luminescence, split luciferase, SaOS-2, uHTS | Protein Mdm4 (Homo sapiens) + E3 ubiquitin-protein ligase Mdm2 (Homo sapiens), … | SaOS-2 split-luciferase Mdm2/MdmX complementation | 330,000 compounds, 3% hits | AID 485346, 2010 | inhibition, % at 8 µM;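 active means inhibition of at least 50% at 8 µM in the primary screen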
Target sequence (O15151 whole entry, looked up): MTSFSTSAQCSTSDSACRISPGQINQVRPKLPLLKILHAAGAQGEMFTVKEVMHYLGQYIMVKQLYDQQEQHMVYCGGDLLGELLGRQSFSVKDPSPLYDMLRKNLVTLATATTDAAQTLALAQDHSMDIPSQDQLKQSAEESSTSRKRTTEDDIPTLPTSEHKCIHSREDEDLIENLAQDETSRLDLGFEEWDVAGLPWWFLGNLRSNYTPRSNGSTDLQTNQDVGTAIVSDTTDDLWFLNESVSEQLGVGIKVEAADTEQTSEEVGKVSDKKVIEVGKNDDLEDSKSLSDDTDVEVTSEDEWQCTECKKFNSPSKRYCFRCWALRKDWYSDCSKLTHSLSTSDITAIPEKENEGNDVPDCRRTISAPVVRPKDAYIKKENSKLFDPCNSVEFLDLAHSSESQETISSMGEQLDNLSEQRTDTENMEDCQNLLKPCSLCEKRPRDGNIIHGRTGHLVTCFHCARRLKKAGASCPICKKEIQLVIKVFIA
Target sequence (Q00987 whole entry, looked up): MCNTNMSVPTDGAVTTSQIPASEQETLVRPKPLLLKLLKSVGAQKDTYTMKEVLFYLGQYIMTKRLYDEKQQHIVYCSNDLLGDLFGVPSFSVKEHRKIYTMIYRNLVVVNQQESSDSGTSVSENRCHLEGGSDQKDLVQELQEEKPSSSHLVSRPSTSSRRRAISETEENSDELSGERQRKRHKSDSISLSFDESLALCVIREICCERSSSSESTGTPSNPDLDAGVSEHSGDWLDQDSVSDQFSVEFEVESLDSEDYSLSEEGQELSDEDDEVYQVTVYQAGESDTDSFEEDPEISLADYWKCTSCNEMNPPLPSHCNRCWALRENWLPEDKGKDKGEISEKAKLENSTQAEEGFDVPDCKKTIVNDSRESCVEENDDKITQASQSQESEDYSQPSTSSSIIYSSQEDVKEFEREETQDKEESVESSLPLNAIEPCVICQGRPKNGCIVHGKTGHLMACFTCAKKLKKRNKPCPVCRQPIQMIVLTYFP
Gli-Sufu antag = Gli-Sufu pathway antagonists, primary screen, luciferase luminescence, Sufu-KO-LIGHT cells, uHTS; AID 588413, 2011; inhibition, % at 5 µM; 340,000 compounds, 0.74% hits; Sufu-KO-LIGHT fibroblasts, Gli luciferase reporter luminescence;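 active means inhibition above about 55%, limit read from the data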
Jurkat NFkB inh = inhibitors of induced NF-kB luciferase reporter, primary screen, TCR NF-kB activation inhibitor project, cell-based, luminescence, uHTS; Jurkat, PMA/ionomycin-induced NF-kB luciferase reporter; inhibition, % at 4 µM; 330,000 compounds, 0.53% hits; AID 435003, 2010; in the data active means inhibition above about 50%
697 NFkB inh = inhibitors of PMA/ionomycin-induced NF-kB reporter, 697 cells, primary screen, B-cell NF-kB inhibitor project, cell-based, luminescence, uHTS | 330,000 compounds, 0.33% hits | 697 B-cell NF-kB luciferase reporter, 16 h | inhibition, % at 4 µM; in the data active means inhibition above about 35%
697 NFkB conf = PMA/ionomycin-induced NF-kB reporter inhibitors, 697 retest, confirmation, B-cell NF-kB inhibitor project, cell-based, luminescence, single concentration | shares compounds with 697 NFkB inh | 697 B-cell NF-kB luciferase, 16 h | inhibition, % at 4 µM | 2,000 compounds, 35% hits | AID 449746, 2010; in the data active means inhibition mostly above about 28%, no sharp cut-off; inactive means mostly below about 22%
Mdm2-MdmX conf = Mdm2-MdmX complex disruptors, retested hits, confirmation, luminescence, single concentration; inhibition, % at 8 µM; Mdm2-MdmX binding, luminescent assay; 10,000 compounds, 55% hits; AID 489028, 2010; shares compounds with Mdm2 MdmX PPI; in the data active means inhibition above about 40%
Full FLuc ctr = full-length luciferase signal inhibition, confirmation, counter-screen for Mdm2/MdmX interaction inhibitor project, cell-based, single concentration, SaOS-2. shares compounds with Mdm2 MdmX PPI. SaOS-2 full-length luciferase counterscreen, luminescence. inhibition, % at 8 µM. 6,200 compounds, 77% hits;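 active means mean inhibition at 8 µM reaching about 37%, which flags the compound as non-specific, limit read from the data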;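 further: p53-null SaOS-2 cells with luciferase driven by a doxycycline-inducible promoter; compound on cells about two nights before reading with doxycycline added after day one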
Hits are given with their value; . = inactive; / = no result given. This is a sample that favours compounds with a hit; in the whole collection about 4% have one here.

SMILES	Beta cell apopt	Mdm2 MdmX PPI	Gli-Sufu antag	Jurkat NFkB inh	697 NFkB inh	697 NFkB conf	others
COc1ccc(-c2oc3cc(O)c(OC)c(O)c3c(=O)c2OC)cc1	/	.	.	.	.	/
O=C(NCc1ccccc1Cl)c1ccc2nnsc2c1	.	.	.	.	.	/
Cc1onc(-c2ccccc2)c1C(=O)NCc1ccccc1F	.	.	.	.	.	/
O=C(Nc1cccc(Oc2ccc3c(c2)C(=O)NC3=O)c1)c1cccs1	.	.	.	.	39	14
COc1cc(NC(=S)NC(=O)c2cc(C)cc(C)c2)ccc1NC(=O)c1cccs1	.	.	.	.	.	/
O=C(c1cccs1)N(Cc1nc2sc3c(c2c(=O)[nH]1)CCCC3)C1CCCC1	.	87	.	.	.	.	Mdm2-MdmX conf=82;Full FLuc ctr=38
CC(=O)Nc1cccc(NC(=O)c2cc(-c3cccnc3)nc3ccc(Br)cc23)c1	.	68.1	.	.	40.7	.	Mdm2-MdmX conf=73.1;Full FLuc ctr=89.7
COc1ccc(C(=O)Nc2ncccc2C)cc1S(=O)(=O)N1CCCc2ccccc21	.	.	.	.	.	/
CC(C)C[C@H]1CN=C(N(C)C)N1CCc1cccc(F)c1	.	.	.	.	.	/
O=C(COC(=O)c1cc[n+]([O-])cc1)Nc1cc([N+](=O)[O-])ccc1Cl	.	.	.	.	.	/
O=C(CN1CCN(C(C(=O)Nc2ccc(F)cc2)c2ccccc2)CC1)NC1CC1 (configuration not stated)	.	.	.	.	.	/
O=C1C=C(NCCc2ccccc2)C2(CCCCC2)O1	.	.	.	.	.	/
Cc1ccc(-c2nc(C(=O)NCC3CCCO3)cc3c2[nH]c2ccccc23)cc1 (configuration not stated)	.	73.4	.	.	39.5	36.4	Mdm2-MdmX conf=44.4;Full FLuc ctr=65.7
Cc1nn(Cc2ccccc2Cl)c(C)c1C(=O)Nc1nnc(C2CC2)s1	/	79.3	.	.	.	.	Mdm2-MdmX conf=.
O=C(CN1C(=O)COc2ccc(S(=O)(=O)N3CCCCC3)cc21)NCc1ccccc1Cl	.	.	/	.	.	/
N#C/C(=C\Nc1ccccc1O)c1nc2ccccc2o1	.	/	.	/	/	/
CCCCC(=O)N(Cc1ccc(-c2ccccc2-c2nn[nH]n2)cc1)[C@H](C(=O)O)C(C)C	.	.	/	.	.	/
Cc1nc2cc(-c3ccccc3)nn2c(C)c1CCC(=O)NC(C)c1ccc2c(c1)OCCO2 (configuration not stated)	.	.	.	.	35	.
Cc1ccc(C(=O)Nc2cccc(C(F)(F)F)c2)cc1NC(=O)c1c[nH]c2cc(C(F)(F)F)ccc2c1=O	.	.	.	.	.	/
Cc1ccc2c(c1)COc1c3ccc(C(=O)NCC4CC4)cc3nn1-2	.	.	.	.	.	/
CCOC(=O)C1=C(C)Nc2sc(C(=O)c3ccc(C)cc3)c(N)c2C1c1ccc(C(=O)OC)cc1 (configuration not stated)	.	.	.	.	.	/
S=C(NCc1ccncc1)Nc1ccc(Cl)cc1Cl	.	.	.	.	.	/
O=C(CCl)N1CCN(S(=O)(=O)c2ccc3c(c2)CCC3)CC1	.	63.8	.	.	37.5	37.6	Mdm2-MdmX conf=.
C#CCn1c(S(=O)(=O)Cc2ccc(F)cc2)nc(-c2ccccc2)c1-c1ccccc1	.	97	.	.	.	.	Mdm2-MdmX conf=91;Full FLuc ctr=52
O=c1c2ccccc2sc2ccc(C#CC3(O)CCCCC3)cc12	.	94	83	.	40	.	Mdm2-MdmX conf=94;Full FLuc ctr=.
SMILES	Beta cell apopt	Mdm2 MdmX PPI	Gli-Sufu antag	Jurkat NFkB inh	697 NFkB inh	697 NFkB conf	others
O=C(NC(Cc1c[nH]c2ccccc12)C(=O)Nc1ccc(OC(F)(F)F)cc1)c1cccs1 (configuration not stated)	.	93	.	.	.	.	Mdm2-MdmX conf=94;Full FLuc ctr=.
O=C(O)c1cc2cc(Oc3ccccc3)ccc2[nH]1	.	.	.	.	.	/
CN(C)CCCN(C(=O)/C=C/c1cccs1)c1nc2c(F)cccc2s1	/	/	.	/	/	/
COc1ccccc1-c1nc(-c2ccccc2)[nH]c(=O)c1C#N	.	.	.	.	.	/
COC(=O)Nc1ccc(S(=O)(=O)N2CCCCC2C(=O)NCc2ccco2)cc1 (configuration not stated)	.	.	.	.	.	/
CCCNC(=O)c1ccc(N2CCC3(CC2)CC(c2cccc(Br)c2)=NO3)c(NC(=O)c2ccc(Cl)c([N+](=O)[O-])c2)c1	.	60.6	.	.	36.9	26.0	Mdm2-MdmX conf=.
FC(F)(F)c1nnc(Nc2ccc(Cl)cc2)s1	.	.	.	.	.	/
O=C(O)CCC(=O)Nc1nnc(C(F)(F)F)s1	.	.	.	.	.	/
COC(=O)c1c(NC(=O)c2ccco2)sc2c1CCN(C(C)=O)C2	/	.	.	.	38	.
Cc1cc(NC2CCCC2)n2ncc(-c3ccccc3)c2n1	.	84.0	.	.	.	.	Mdm2-MdmX conf=82.2;Full FLuc ctr=181.4
CC(=O)C[C@H](O)CC(=O)[C@H]1OC(=O)CCCCCCCCc2ccccc21	.	.	.	.	.	/
COc1ccccc1C(=O)NCC(=O)NCCC(c1ccccc1)c1ccccc1	.	.	.	.	.	/
COc1ccc(C2CC(C)(c3ccc(OC)cc3OC)Nc3ccccc3N2)c(OC)c1 (configuration not stated)	.	.	.	.	.	/
Cc1cc(C)cc(OCC(=O)OCC(=O)N(CC(C)C)c2c(N)n(Cc3ccccc3)c(=O)[nH]c2=O)c1	.	.	.	.	.	/
CCc1ccc(/C=C2\SC(=S)N(CCCC(=O)Nc3ccccn3)C2=O)cc1	.	85	.	.	76	58	Mdm2-MdmX conf=73;Full FLuc ctr=53
Cc1[nH]c2ccc(C(=O)N3CCCC3)cc2c1C	.	.	.	.	.	/
Cc1cc2c(cc1C)N(C(=O)CSC1=NCCS1)C(C)(C)c1ssc(=S)c1-2	.	.	.	.	.	/
CC1CCc2c(sc3nc(C(C)(C)C)nc(N4CCN(C(=O)CCl)CC4)c23)C1 (configuration not stated)	97.6	97.6	.	.	40.3	27.2	Mdm2-MdmX conf=.;Full FLuc ctr=.
CC(=Nc1ccc(O)cc1)c1sc2ccccc2c1O	.	.	.	.	.	/
CN(C(=O)COC(=O)c1cc(S(=O)(=O)N2CCOCC2)ccc1Cl)C1CCS(=O)(=O)C1 (configuration not stated)	.	.	.	.	.	/
COc1ccc(N2CCN(C(=O)CCCn3nnnc3CN3CCOCC3)C(C)C2)cc1 (configuration not stated)	/	.	.	.	.	/
CNC(=O)c1cc(Oc2ccc(NC(=O)Nc3ccc(Cl)c(C(F)(F)F)c3)cc2)ccn1	/	97.1	.	.	62.5	59.5	Mdm2-MdmX conf=88.7;Full FLuc ctr=52.2
CCN(Cc1ccccc1)C(=O)c1[nH]c2ccc(OC)cc2c1C	/	.	.	.	.	/
